PubChem BioAssay AID1671194 (National Center for Advancing Translational Sciences (NCATS), 2021)
Out of some 140,000 compounds screened, about 240 (0.17%) were called active. Inconclusive results (about 9%) are left out. The sample as a whole holds a higher share of actives than the screen did. A number with no mark means an inactive call. Calls follow the shape of the dose curve; as a rule, active = well fitted inhibition curve with a large enough effect; inconclusive = small, poorly fitted or top-dose-only effect; inactive = no such curve, though single readings can be large or run the other way.

experiment: Primary qHTS assay for inhibitors of alpha-synuclein gene (SNCA) expression; details: HEK-293 SNCA-luciferase knock-in, luminescence, 24 h; series mostly up to 57.2 µM; activity change, negative = inhibition: at the top concentration; also: nearly all actives have a fitted effect of over 45% in size
From the text: Assay Submitter (PI): Daniel R. Scoles Ph.D.
Department of Neurology, University of Utah, Salt Lake City, Utah
Accumulation of alpha-synuclein is a main underlying pathological feature of Parkinson's disease (PD) and alpha-synucleinopathies, for which lowering expression of the alpha-synuclein gene (SNCA) is a potential therapeutic avenue. Using a cell-based luciferase reporter of SNCA expression we performed a quantitative high throughput screen (qHTS) of 155,885 compounds in dose response. The screening assay was generated using genome editing to insert the luciferase gene downstream and in frame of the SNCA gene in HEK-293 cells (1). A viability counterscreen using GF-AFC was used to eliminate cytotoxic and false positive compounds. After in silico analysis (clustering, removal of frequent hitter nuisance chemotypes), inhibitor compounds from the primary screen were selected for follow up and re-tested at 11-doses in the SNCA-luc cells (luciferase and GF-AFC confirmation), and in CMV-luc expressing cell line to flag general transcriptional repressors.
Described herein are the results of the primary screen for SNCA inhibitors; decrease in luciferase signal (inhibition of the SNCA gene expression) is the desired output for this assay.
1. Dansithong, W., Paul, S., Scoles, D. R., Pulst, S. M., and Huynh, D. P. (2015) Generation of SNCA Cell Models Using Zinc Finger Nuclease (ZFN) Technology for Efficient High-Throughput Drug Screening. PLoS ONE 10, e0136930.
SEQUENCE No. (e.g., 1, 2, 3, etc.); […] (e.g., Cells, Incubation, Reagent, etc.); VALUE; DESCRIPTION
1; Cells; 4 uL; Dispense 1500 HEK-293-SNCA-luc cells/well into Greiner 1536-well white / solid bottom tissue culture treated plate. The plate was covered with metal lids with gas-exchange holes.
2; Incubate; 24 hours; Incubate at 37C, 5% CO2, 95% RH.
3; Compounds; 23 nL; Compounds and controls were transferred via a Kalypsys Pin Tool (Wako USA) equipped with a 1536-slotted pin array. The plate was covered with metal lids with gas-exchange holes.
4; Incubate; 24 hours; Incubate at 37C, 5% CO2, 95% RH.
5; Dispense; 1 uL; Dispense Gly-Phe-7-amino-4-trifluoromethylcoumarin (GF-AFC, prepared at 125 uM in PBS) was added. The plate was covered with metal lids with gas-exchange holes.
6; Incubate; 30 min; Incubate at 37C, 5% CO2.
7; Detector; Fluorescence; Measure fluorescence with ViewLux microplate reader (PerkinElmer) equipped with 405/10 excitation and 540/25 emission filters.
8; Dispense; 3 uL; Dispense ONE-Glo ([…]) lucifase detection reagent was added to each well. Plates were covered with metal lids with gas-exchange holes.
9; Incubate; 15 min; Incubate at room temperature.
10; Detector; Luminescence; Measure luminescence with ViewLux microplate reader (PerkinElmer) equipped with clear filters.
NOTES (numbers refer to sequence above)
1; HEK-293-SNCA-luc were cultured and suspended in phenol-red free DMEM (4.5 g/L glucose, 25 mM HEPES, cat #21063 (Thermo)).
3; Compounds were added to the assay plate in an 11-point intra plate dose response, 1:3 titration in DMSO with a final concentration range of […]. Vehicle-only plates, with DMSO being pin-transferred to every well, were inserted at the beginning of screening runs to confirm expected assay performance. Activity was normalized to wells containing medium only (-100% activity, full inhibition) and SNCA-luc cells treated with DMSO vehicle control (0% activity), contained on the same plate as test samples.
10; Signals were analyzed, and dose-response curves were fit using the Hill equation. Compounds in curve classes -1.1, -1.2, -2.1, -2.2 in the SNCA-luc assay were considered active. Compounds were eliminated from further consideration if also active (curve class -1.1, -1.2, -1.3, -1.4, -2.1, -2.2, -2.3, -2.4) in the GF-AFC cytotoxicity assay.
Potency is read from the fitted curve at half-maximal effect.

| Compound | activity change, negative = inhibition | Potency |
| --- | --- | --- |
| Cc1nn2c(c1-c1ccccc1-c1ccccc1)N(CC1CC1)CCC2 | – | 2.51 µM (active) |
| COc1cccc(-c2ccnc3nc(Cc4cc(F)cc(F)c4)nn23)c1 | 9.66% | – |
| CCCS(=O)(=O)N1CCC(CCOC)(NC(=O)NCC)CC1 | 12.8% | – |
| COc1ccc2[nH]cc(CCNc3cc(-c4ccccc4CN(C)C)ncn3)c2c1 | -19.4% | – |
| COCCOCC1(CNS(=O)(=O)c2c(C)noc2C)C[C@@H](O)[C@@H](O)C1 (stereo partly drawn) | 4.32% [at 87.6 µM] | – |
| CC1=C(C(=O)N(C)C)C(c2ccc(Cl)cc2)N2C(CC(=O)NCc3ccco3)=CSC2=N1 (stereo not drawn) | -31.5% | – |
| Cc1nonc1CC(=O)NC1CC(=O)N(Cc2cccc3ccccc23)C1 (stereo not drawn) | -1.27% | – |
| c1cc(-c2nc3ccncc3[nH]2)ccn1 | -8.24% [at 87.6 µM] | – |
| Oc1ccc(-c2nc(C3CC3)nc3c2CN(Cc2ccc(F)cc2)CC3)cc1 | -3.74% | – |
| O=C(c1cccs1)N1CCCCCC1CN1CCCC1 (stereo not drawn) | 1.11% | – |
| O=C(NCc1cccc(F)c1)c1cccnc1N1CC2CC(C1)[C@H]1CCCC(=O)N1C2 (stereo partly drawn) | 14.2% | – |
| C[C@@H](O)[C@H](N)C(=O)N1CCc2onc(-c3cccc4ccccc34)c2C1 | -8.21% | – |
| Cc1nn2c(c1-c1ccccc1-c1ccccc1)N(C(=O)CN1CCOCC1)CCC2 | -12% [at 87.6 µM] | – |
| CCOc1ccccc1C(=O)N1CCC(Cc2nc(-c3ccccc3)no2)CC1 | -35.6% | – |
| COCCNC(=O)[C@@H]1C[C@H](Oc2cccnc2)CN1C(=O)C1CC=CC1 | 9.07% | – |
| CN(Cc1ccccc1)C(=O)CC1CCN(C(=O)CCC2CCCC2)C1 (stereo not drawn) | 5.5% | – |
| Cn1ncc2c(C(=O)NCc3cccnc3)cc(C(C)(C)C)nc21 | -10.6% | – |
| COc1ccccc1-n1c(=O)c(C(=O)N2CCN(C(=O)Cc3ccc(F)cc3)CC2)nc2cccnc21 | 4.21% | – |
| O=C(Cc1c[nH]c2ncc(-c3ccccc3F)cc12)N1CCOCC1 | -19.1% [at 87.6 µM] | – |
| CC(C)(C)c1csc(NC(=O)c2ccc3c(c2)OCCN(C2CCC2)C3)n1 | -24.7% [at 87.6 µM] | – |

| Compound | activity change, negative = inhibition | Potency |
| --- | --- | --- |
| CC(C)CNC(=O)C1CCCN(c2nccc(Nc3ccccc3F)n2)C1 (stereo not drawn) | -8.89% | – |
| COCCCn1c(C)cnc1CC1CCN(C(=O)CC2CCCCC2)CC1 | -4.37% | – |
| Cc1ccc(CNC(=O)CSc2c3c(nc4cc(Cl)ccc24)CCCC3)cc1 | 13.9% | – |
| Cn1cccc1C(=O)N1C[C@@H](COc2ccccc2)[C@H](C(N)=O)C1 | -3.67% | – |
| O=C(c1ccccc1Cl)N1CCCN(c2cc(-c3ccc(F)cc3)[nH]n2)CC1 | -1.66% | – |
| O=C(O)CCC(=O)N1Cc2ccccc2CC2(CCN(Cc3ccc(O)cc3)C2)C1 (stereo not drawn) | 37.4% | – |
| CCOC(=O)C1CCCN(C(=O)c2ccc3oc(-c4ccccn4)nc3c2)C1 (stereo not drawn) | 44.3% | – |
| O=S(=O)(c1ccccc1)N1CCC(CCOc2ccccc2)C1 (stereo not drawn) | -20.6% | – |
| COc1ccc(Nc2cnc3ccc(-c4ccc(OC)nc4)nn23)cc1 | 16% [at 87.6 µM] | – |
| COCCN1C(=O)N(C)C(=O)C12CCN(Cc1cc(F)ccc1F)C2 (stereo not drawn) | -6.12% | – |
| COCCNC(=O)c1nc2sccn2c1-c1cccc(OC)c1 | 20.3% | – |
| CCOc1ccc(NC(=O)CN(Cc2ccccc2)S(=O)(=O)c2ccc(Cl)cc2)cc1 | -12.9% | – |
| Cc1ccc([S+](=O)([O-])N2CCN(C(=O)c3nc4cccnc4n(C4CCCC4)c3=O)CC2)cc1 | 15% | – |
| COc1ccc(-c2cn3cc(C(=O)NCc4ccc(F)cc4)nc3s2)cc1 | -7.67% | – |
| O=C1CCN(S(=O)(=O)c2ccc3c(c2)CCC3)CCCC(c2nc(-c3cnccn3)no2)CCN1 (stereo not drawn) | 11.3% | – |
| Cc1c(Cl)cccc1NC(=O)N(C)CC1CCOC1 (stereo not drawn) | -18.4% | – |
| Cc1ccccc1-c1ccnc(-c2nnc(C)n2C(C)C)c1 | -7.25% [at 87.6 µM] | – |
| O=C1[C@@H]2C[C@@H](O)CN2C2(CN(C3CCC3)C2)C(=O)N1Cc1ccccc1 | -1.96% [at 87.6 µM] | – |
| O=C(NCCc1ccccc1)C1=NO[C@@H]2CN(Cc3ccc(F)cc3)C[C@H]12 | -24% [at 87.6 µM] | – |
| Cc1noc([C@@H]2CN(CCCc3ccccc3)C[C@H]2CO)n1 | 17% | – |

| Compound | activity change, negative = inhibition | Potency |
| --- | --- | --- |
| COc1cc(OC)c(CNC(=O)c2c(C)noc2-c2cc(OC)c(OC)c(OC)c2)c(OC)c1 | -14% | – |
| CCCn1c(NCc2ccc(N(CC)CC)cc2)nc2ccccc21 | – | 17.8 µM (active) |
| CCN1CCN(C(=O)c2ccc3nnc(-c4ccc(OC(F)(F)F)cc4)n3c2)CC1 | -1.31% | – |
| O=C1NCc2ccccc2CC12CCCN2Cc1ccccc1OC(F)(F)F (stereo not drawn) | -23% | – |
| Fc1ccc(-c2ccnc3nc(C4CCC4)nn23)cc1 | 12.1% | – |
| CCc1nc2c(c(-c3ccc(O)cc3)n1)CCN(Cc1cccc(OC)c1)CC2 | 7.49% | – |
| COCc1nnc(NC(=O)C2c3ccccc3C(=O)N(C3CCCC3)C23CCCC3)s1 (stereo not drawn) | -14.1% | – |
| O=S(=O)(c1ccccc1)N1CCC(F)(c2nc(Cc3ccccc3)no2)CC1 | -21.3% | – |
| COC(=O)N1CCN(C(=O)c2cccc(-c3ccccc3OC)c2)CC1 | -11.1% [at 87.6 µM] | – |
| COc1cccc(CC(=O)NC2CCN(c3cc(-c4ccc(F)cc4)[nH]n3)C2)c1 (stereo not drawn) | -17.9% | – |
| COc1cccc(NC(=O)Nc2ccc3c(c2)N(C)C(=O)c2ccccc2S3)c1 | – | 20 µM (active) |
| CC(=O)N1CCC(N[C@H]2C[C@@H](Cc3cc(CN(C)c4ccccc4)on3)C2(C)C)CC1 | 4.87% [at 87.6 µM] | – |
| O=C1CC2(CCN(C(=O)C3CCCN3C(=O)Cc3ccccn3)CC2)Oc2ccccc2N1 (stereo not drawn) | -11.9% | – |
| Cc1ccc(OCC(=O)N2CCC(c3nn(C)c4c3COCC4)CC2)cc1 | 1.65% | – |
| O=C(NC1CCCCC1)[C@H]1O[C@H](CCN2CCNCC2)CC[C@@H]1O | 9.12% [at 87.6 µM] | – |
| CCOc1cccc(CN2CCC3(CC2)CN(C)CC3COC)c1 (stereo not drawn) | 8.9% | – |
| COc1ccc(OCC2CCN(CC3(O)CCCNC3)CC2)cc1 (stereo not drawn) | 84.6% | – |
| Cc1ccc(CN2CCOc3cc([S+](=O)([O-])N(C)C)ccc3C2)c(F)c1 | -6.31% [at 87.6 µM] | – |
